Assay [1] is described as follows: yeast TOR pathway RPL19A-GFP modulators, primary screen, cell-based, S. cerevisiae, multiplex flow cytometry (AID 1862).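 Further: lower values mimic rapamycin by blocking the RPL19A rise seen in DMSO cells.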 Conditions: S. cerevisiae RPL19A-GFP strain, flow cytometry fluorescence, 3 h; at 10 µM; stronger effect = lower value. A general note: In flow cytometry, cells or beads pass a laser one at a time.
The nature of assay [2]: modulators of MEP2-GFP levels in yeast, primary screen, S. cerevisiae, multiplex flow cytometry (AID 1867;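 active means GFP response, as percent of the DMSO control, above the screen-wide mean plus 3 SD, about 139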;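 further: median GFP channel fluorescence of barcode-gated MEP2-GFP cells measured by flow cytometry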). The conditions noted are these: S. cerevisiae MEP2-GFP strain, 3 h, at 10 µM, stronger effect = higher value, 100% means same as DMSO wells.
Assay [3] is described as follows: modulators of CIT2-GFP expression in yeast, primary screen, S. cerevisiae, GFP fusion, multiplex flow cytometry (AID 1870;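 active means percent response above a set limit, the screen-wide mean plus 3 SD, cut at about 130% in these data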;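 further: barcoded CIT2-GFP strain pooled with four other GFP strains with rapamycin as positive control; median GFP fluorescence per well over plate mean of DMSO wells so 100% = DMSO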). The conditions noted are these: 3 h, at 10 µM, stronger effect = higher value.
Assay [4] is described as follows: modulators of LAP4-GFP expression in yeast, primary screen, S. cerevisiae, multiplex flow cytometry (AID 1873;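 active means GFP signal, as percent of the solvent control, above the screen mean plus 3 SD, about 149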). Conditions: 3 h, at 10 µM, stronger effect = higher value.
Assay [5] in a line: modulators of AGP1-GFP expression in yeast TOR pathway, primary screen, cell-based, multiplex flow cytometry, S. cerevisiae (AID 1887;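 active means GFP signal above the screen-wide mean plus 3 SD, that is over about 124.5% of the solvent control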;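 further: AGP1-GFP fusion strain of S. cerevisiae within a five-strain barcoded multiplex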). The conditions noted are these: 3 h, at 10 µM, stronger effect = higher value.
The nature of assay [6]: inhibitors of CD8+ T cell-vesicle binding, pilot screen, LFA-1/ICAM-1 modulator project, MLPCN validation set, flow cytometry (AID 2523;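 active means response below a set limit, under 55% cells CD8-positive and vesicle-bound, and CD8 cells' 90th-percentile brightness under 279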;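 on vesicle binding response: mean PE anti-B7-1 fluorescence of CD8+ cells relative to row control; 100% = QL9-loaded vesicles with DMSO vehicle in the same plate row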). The conditions noted are these: 2C mouse CD8+ T cells, at 7 µM, stronger effect = lower value; double positive events: measured here: CD8+/vesicle+ event percentage.
The target of assay [7] is Integrin beta-1 (Homo sapiens) + Integrin alpha-4 (Homo sapiens) (UniProt P13612+P05556). The assay can be described thus: inhibition of HUTS-21 binding to VLA-4, pilot screen, VLA-4 allosteric modulator project, U937 cells, HUTS-21 mAb, flow cytometry, validation set (AID 2674;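 active means inhibition above 50%, about 3 SD of the validation set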;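 further: antibody binding induced by the VLA-4 ligand LDV present at three times its Kd; 0% = LDV ligand with antibody and no compound and 100% = antibody without LDV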). Conditions: HUTS-21 LIBS mAb binding, at 6.7 µM, stronger effect = higher value, binding induced by LDV ligand.
Chain of Integrin beta-1 (Homo sapiens) + Integrin alpha-4 (Homo sapiens) (P05556 whole entry, looked up): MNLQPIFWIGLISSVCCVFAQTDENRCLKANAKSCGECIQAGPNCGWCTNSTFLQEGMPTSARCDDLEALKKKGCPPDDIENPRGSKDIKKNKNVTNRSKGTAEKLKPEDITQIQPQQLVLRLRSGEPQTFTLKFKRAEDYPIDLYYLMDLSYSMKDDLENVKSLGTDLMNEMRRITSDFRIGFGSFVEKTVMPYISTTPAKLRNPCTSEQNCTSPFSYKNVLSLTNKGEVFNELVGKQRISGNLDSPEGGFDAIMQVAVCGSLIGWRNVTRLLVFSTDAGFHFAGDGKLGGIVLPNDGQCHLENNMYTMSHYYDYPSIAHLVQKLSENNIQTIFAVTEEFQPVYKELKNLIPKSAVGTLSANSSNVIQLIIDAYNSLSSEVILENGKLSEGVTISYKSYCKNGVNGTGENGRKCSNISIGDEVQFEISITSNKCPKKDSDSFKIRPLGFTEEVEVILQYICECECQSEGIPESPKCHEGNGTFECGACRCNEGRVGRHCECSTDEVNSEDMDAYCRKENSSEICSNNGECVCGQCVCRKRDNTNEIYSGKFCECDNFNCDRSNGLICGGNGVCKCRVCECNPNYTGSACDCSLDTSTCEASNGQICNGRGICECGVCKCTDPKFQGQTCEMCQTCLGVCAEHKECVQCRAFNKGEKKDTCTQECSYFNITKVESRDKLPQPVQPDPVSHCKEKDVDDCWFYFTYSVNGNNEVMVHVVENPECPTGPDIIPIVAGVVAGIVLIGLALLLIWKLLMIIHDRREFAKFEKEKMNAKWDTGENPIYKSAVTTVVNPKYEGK
Chain of Integrin beta-1 (Homo sapiens) + Integrin alpha-4 (Homo sapiens) (P13612 whole entry, looked up): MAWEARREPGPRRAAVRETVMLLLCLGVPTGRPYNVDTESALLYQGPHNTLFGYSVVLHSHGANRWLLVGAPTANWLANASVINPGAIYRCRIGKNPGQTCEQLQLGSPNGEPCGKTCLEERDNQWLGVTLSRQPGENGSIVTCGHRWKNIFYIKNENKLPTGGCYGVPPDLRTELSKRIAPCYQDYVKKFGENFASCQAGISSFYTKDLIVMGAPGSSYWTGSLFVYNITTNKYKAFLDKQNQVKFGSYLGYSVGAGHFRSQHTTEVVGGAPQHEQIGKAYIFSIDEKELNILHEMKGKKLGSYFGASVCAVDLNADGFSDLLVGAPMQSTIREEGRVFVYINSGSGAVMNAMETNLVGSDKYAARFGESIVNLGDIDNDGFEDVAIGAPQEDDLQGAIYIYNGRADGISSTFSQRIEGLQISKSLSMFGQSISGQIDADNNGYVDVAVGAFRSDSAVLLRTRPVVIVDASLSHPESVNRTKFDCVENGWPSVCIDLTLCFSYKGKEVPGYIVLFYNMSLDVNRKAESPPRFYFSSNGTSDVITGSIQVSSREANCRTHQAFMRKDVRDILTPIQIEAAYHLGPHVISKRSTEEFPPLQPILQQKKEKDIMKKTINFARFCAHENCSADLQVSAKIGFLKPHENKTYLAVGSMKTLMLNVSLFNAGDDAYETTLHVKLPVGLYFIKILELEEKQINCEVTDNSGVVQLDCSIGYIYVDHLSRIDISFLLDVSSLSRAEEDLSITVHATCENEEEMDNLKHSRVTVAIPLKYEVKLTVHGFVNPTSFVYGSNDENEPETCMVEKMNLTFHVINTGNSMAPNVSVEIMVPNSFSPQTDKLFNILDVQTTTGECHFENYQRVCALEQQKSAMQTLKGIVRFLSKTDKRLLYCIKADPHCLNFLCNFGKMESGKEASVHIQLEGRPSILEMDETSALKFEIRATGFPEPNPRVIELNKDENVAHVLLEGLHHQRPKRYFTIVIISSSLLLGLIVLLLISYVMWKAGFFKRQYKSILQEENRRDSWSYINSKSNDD

Assay [8] can be described thus: superoxide lowering in aged yeast cells, pilot screen, validation compound set (AID 2706;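 active means superoxide response below 65% of plate, a cut near 3 SD across the whole screen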;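 further: yeast exposed to compound for one week at 30 degrees C before staining; 100% = mean of all compound wells on the same plate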). Conditions: S. cerevisiae aging, superoxide DHE fluorescence; at 10 µM; stronger effect = lower value.
Assay [9] has as its target Beta-adrenergic receptor kinase 1 (Homo sapiens) (UniProt P25098). The assay can be described thus: GRK2 binders displacing RNA aptamer, biochemical, validation, human GRK2, bead flow cytometry (AID 488806;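 active means aptamer binding inhibition above 30%, about 3 SD of noise from non-fluorescent compounds; inactive means inhibition at or below 30%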). Conditions: bead-bound GRK2, FAM-aptamer displacement, at 10 µM, stronger effect = higher value.
Assay [10] deals with Beta-2 adrenergic receptor (Homo sapiens) (UniProt P07550). In words: beta2AR agonists driving receptor internalization, pilot screen, cell-based, FAP fluorogen, flow cytometry, validation set (AID 504459;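 active means percent response above 42, roughly 3 SD of non-fluorescent test compounds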;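 further: agonist-driven loss of surface beta2AR via internalization measured by FAP dye flow cytometry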). Conditions: Am2.2-beta2AR cells, FAP surface receptor flow cytometry; at 10 µM; stronger effect = higher value.
Chain of Beta-2 adrenergic receptor (Homo sapiens) (P07550 whole entry, looked up): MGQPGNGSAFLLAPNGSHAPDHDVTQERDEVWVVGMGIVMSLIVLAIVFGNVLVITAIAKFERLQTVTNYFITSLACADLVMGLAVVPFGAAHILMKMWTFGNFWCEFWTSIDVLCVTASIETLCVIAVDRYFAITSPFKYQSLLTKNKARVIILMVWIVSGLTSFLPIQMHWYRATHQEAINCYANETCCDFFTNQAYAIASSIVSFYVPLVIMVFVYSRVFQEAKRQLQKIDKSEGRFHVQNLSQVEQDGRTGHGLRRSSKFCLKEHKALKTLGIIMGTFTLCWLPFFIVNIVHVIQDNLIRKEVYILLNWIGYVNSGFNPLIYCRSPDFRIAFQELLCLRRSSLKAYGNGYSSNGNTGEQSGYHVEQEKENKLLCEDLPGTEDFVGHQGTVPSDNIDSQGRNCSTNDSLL
Assay [11] deals with AP-2 complex subunit beta (Homo sapiens) (UniProt P63010). In words: inhibitors of arrestin peptide binding to AP2, pilot screen, biochemical, validation set, GST-AP2 beads, flow cytometry (AID 504541;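 active means inhibition above 54%, about 3 SD of non-fluorescent compounds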;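 further: AP2 carries R879A mutation and is captured from E. coli lysate; bead-bound FITC arrestin peptide fluorescence measuring arrestin peptide binding to AP2; 0% = DMSO wells and 100% = excess unlabeled arrestin peptide control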). The conditions noted are these: FITC arrestin peptide, at 10 µM, stronger effect = higher value, AP2 beta2 appendage fragment, R879A mutant.
Chain of AP-2 complex subunit beta (Homo sapiens) (P63010 whole entry, looked up, the tested form may be a part, one chain of several): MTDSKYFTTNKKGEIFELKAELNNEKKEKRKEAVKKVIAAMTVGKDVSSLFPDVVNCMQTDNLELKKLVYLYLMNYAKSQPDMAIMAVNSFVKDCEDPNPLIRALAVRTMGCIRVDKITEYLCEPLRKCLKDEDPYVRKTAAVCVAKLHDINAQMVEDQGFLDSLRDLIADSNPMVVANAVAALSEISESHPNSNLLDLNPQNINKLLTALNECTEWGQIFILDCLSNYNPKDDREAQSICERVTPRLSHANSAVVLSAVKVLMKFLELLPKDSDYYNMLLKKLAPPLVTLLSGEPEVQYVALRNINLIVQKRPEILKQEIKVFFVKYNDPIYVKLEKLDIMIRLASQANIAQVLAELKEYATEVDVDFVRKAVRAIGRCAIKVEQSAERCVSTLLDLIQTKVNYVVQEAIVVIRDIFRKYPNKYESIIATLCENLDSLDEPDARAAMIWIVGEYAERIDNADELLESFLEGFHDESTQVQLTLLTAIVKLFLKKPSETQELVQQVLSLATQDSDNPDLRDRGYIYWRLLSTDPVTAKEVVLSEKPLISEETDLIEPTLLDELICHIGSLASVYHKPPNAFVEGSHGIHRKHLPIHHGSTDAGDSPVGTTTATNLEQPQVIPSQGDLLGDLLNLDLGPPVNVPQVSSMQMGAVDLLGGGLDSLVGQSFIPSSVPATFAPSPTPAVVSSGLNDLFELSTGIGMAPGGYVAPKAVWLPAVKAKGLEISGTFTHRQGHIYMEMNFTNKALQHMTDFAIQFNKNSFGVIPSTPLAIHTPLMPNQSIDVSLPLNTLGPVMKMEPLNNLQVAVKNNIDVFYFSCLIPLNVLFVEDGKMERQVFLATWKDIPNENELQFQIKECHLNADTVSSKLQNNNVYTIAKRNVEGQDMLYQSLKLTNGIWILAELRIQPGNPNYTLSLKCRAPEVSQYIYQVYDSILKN
Assay [12] in a line: yeast V-ATPase proton transport modulators, S. cerevisiae, pHLuorin, HTS validation (AID 504600; in the data active means response above about 15%;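 further: plate controls were DMSO for no effect and reference compound for full effect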). The conditions noted are these: S. cerevisiae pHLuorin cytosolic pH, at 10 µM, stronger effect = higher value.
In assay [13] the test system is anti-desmoglein-3 scFv antibody binding to human DSG3. In words: inhibitors of anti-DSG3 scFv binding to DSG3, pilot screen, biochemical, validation compound set, bead-based, flow cytometry (AID 588368;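 active means binding below the plate cutoff, the plate median minus 3 SD, with a reading above zero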;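 further: signal is the median channel fluorescence of bead-bound GFP antibody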). Conditions: Protein G beads, DSG3-Fc, scFv-GFP binding, at 10 µM, stronger effect = lower value.
Assay [14] is described as follows: inhibitors of fungal efflux pumps CDR1, CDR2, MDR1, pilot screen, validation compound set, multiplex, phenotypic (AID 588506;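 active means efflux inhibition above 0.42, the validation set average plus 4 SD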;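 further: Nile Red retained in cells so higher fluorescence means more efflux inhibition; 0 = negative control wells and 1 = enniatin B 25 µM full block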). The conditions noted are these: S. cerevisiae pump-expressing triplex, Nile Red efflux flow cytometry; at 10 µM; stronger effect = higher value; the pumps come from Candida albicans.
Assay [15] deals with ATP-binding cassette sub-family B member 6 (Homo sapiens) (UniProt Q9NP58). The assay can be described thus: ABCB6 transporter inhibitors, pilot screen, K562-ABCB6 cells, flow cytometry, validation set (AID 588550;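 active means inhibition above the screen-wide mean plus 3 SD, about 51%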;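 further: 0% = DMSO wells and 100% = benzethonium chloride 70 µM positive control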). The conditions noted are these: K562-ABCB6 porphyrin accumulation, 1 h, at 10 µM, stronger effect = higher value.
Chain of ATP-binding cassette sub-family B member 6 (Homo sapiens) (Q9NP58 whole entry, looked up): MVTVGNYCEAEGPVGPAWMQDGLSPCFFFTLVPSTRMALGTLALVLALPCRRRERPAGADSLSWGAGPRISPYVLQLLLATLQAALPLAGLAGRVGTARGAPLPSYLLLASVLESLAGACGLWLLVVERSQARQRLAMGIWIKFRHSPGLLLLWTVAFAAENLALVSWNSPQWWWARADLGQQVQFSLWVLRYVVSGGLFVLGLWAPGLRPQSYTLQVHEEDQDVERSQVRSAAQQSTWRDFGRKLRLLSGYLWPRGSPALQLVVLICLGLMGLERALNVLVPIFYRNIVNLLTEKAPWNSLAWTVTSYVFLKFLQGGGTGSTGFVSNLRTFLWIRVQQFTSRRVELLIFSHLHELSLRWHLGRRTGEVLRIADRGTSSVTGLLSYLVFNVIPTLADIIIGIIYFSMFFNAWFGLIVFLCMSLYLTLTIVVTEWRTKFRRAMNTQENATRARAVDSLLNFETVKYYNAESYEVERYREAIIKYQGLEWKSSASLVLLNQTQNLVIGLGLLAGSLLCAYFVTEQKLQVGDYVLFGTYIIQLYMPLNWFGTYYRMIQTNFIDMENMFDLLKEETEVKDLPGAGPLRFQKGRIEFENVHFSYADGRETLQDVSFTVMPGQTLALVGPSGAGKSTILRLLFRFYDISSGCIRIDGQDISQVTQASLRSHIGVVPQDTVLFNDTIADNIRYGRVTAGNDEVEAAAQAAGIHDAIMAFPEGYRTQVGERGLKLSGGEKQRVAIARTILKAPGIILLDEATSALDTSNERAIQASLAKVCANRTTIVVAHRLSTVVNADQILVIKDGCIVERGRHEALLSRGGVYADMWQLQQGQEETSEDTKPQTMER
The nature of assay [16]: promoters of myeloid differentiation in arrested cells, primary screen, cell-based, GFP/MAC1 double positive, flow cytometry, validation set (AID 588685;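 active means differentiation response of at least 50%, scaled between solvent and reference control, from cells with both markers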;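 further: compound exposure lasts four days before antibody staining and flow analysis; 0% = DMSO wells and 100% = 5 µM fulvestrant positive control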). Conditions: ER-HoxA9 marrow cells, stronger effect = higher value, normalized: vehicle 0, fulvestrant 100.

This is an account of results in PubChem BioAssay.

Inconclusive results are not listed. Calls of active or inactive are those of the source. Unless noted, no stated cut-off is given here; in the data, active means percent of DMSO control GFP below about 86%; inactive means the rest, inconclusive results apart.

Chain of Beta-adrenergic receptor kinase 1 (Homo sapiens) (P25098 whole entry, looked up): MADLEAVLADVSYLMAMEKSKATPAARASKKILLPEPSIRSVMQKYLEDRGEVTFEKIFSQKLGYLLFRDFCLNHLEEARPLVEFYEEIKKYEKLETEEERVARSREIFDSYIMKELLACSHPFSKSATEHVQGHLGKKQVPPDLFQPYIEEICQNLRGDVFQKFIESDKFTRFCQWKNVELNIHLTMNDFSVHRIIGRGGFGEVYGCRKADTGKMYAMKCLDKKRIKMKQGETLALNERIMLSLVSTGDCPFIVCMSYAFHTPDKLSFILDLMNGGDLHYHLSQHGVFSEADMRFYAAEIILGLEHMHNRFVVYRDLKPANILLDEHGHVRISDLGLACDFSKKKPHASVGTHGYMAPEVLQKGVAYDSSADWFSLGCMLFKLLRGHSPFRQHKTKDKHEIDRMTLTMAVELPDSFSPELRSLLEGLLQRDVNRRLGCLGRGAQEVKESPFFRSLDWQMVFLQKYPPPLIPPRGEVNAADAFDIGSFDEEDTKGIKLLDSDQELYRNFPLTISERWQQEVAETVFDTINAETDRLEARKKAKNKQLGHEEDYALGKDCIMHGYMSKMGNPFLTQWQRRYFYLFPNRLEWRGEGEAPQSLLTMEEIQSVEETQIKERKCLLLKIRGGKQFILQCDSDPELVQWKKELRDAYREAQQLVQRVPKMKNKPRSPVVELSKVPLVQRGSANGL

On to `COc1cc(C2Nc3ccccc3NC3=C2C(=O)CC(c2ccc(OC)c(OC)c2)C3)ccc1O` (stereo not given), for which the percent of DMSO control GFP in [1] is 107% (inactive). For the same compound, the GFP response vs DMSO in assay [2] was 95.2% (inactive); in assay [4] it was 64.1% (inactive). In addition, the percent response of DMSO control in assay [3] is 117% (inactive). For the same compound, the GFP response, % of DMSO in [5] was 92.2% (inactive). This compound also registered a double positive events in assay [6] of 53.7%. The vesicle binding response in [6] was 104% (inactive). Besides, the figures for the inhibition in assay [7], in assay [11] and in assay [15] were -3.16% (inactive), -8.83% (inactive) and 11% (inactive), respectively. Further, in assay [8], the superoxide response (% of plate) was 107% (inactive). Moreover, the aptamer binding inhibition in assay [9] was 3% (inactive). Also, the response in [10] was 0.79% (inactive); in assay [12], 1.04% (inactive). For the same compound, the binding (% of control) in assay [13] was 98.4% (inactive). Also, the efflux inhibition (fraction of control) in assay [14] is -0.35 (inactive). For the same compound, the differentiation response in assay [16] was -18.4% (inactive).
Turning to `Nc1ccn([C@@H]2O[C@H](CO)[C@@H](O)[C@@H]2O)c(=O)n1`, in assay [1], the percent of DMSO control GFP is 101% (inactive). Moreover, the figures for the GFP response vs DMSO in [2] and in assay [4] were 106% (inactive) and 114% (inactive), respectively. In addition, in [3], the percent response of DMSO control was 109% (inactive). The GFP response, % of DMSO in assay [5] is 111% (inactive). Besides, the double positive events in [6] stood at 64.5%. Further, the vesicle binding response in [6] is 201% (inactive). Besides, the inhibition in assay [7] is 8.29% (inactive); in [11] it was 10.5% (inactive); in assay [15] it was -10% (inactive). In addition, the superoxide response (% of plate) in assay [8] is 108% (inactive). Besides, the aptamer binding inhibition in assay [9] is 0% (inactive). In addition, the response was -9.36% (inactive) in [10] and -2.75% (inactive) in assay [12]. Also, the binding (% of control) in assay [13] is 99.4% (inactive). The efflux inhibition (fraction of control) in assay [14] was -0.08 (inactive). The differentiation response in assay [16] is -11.9% (inactive).
With `COc1ccc(Cc2noc(CN(C)CCN3CCc4ccccc4C3)n2)cc1OC`, the percent of DMSO control GFP in [1] was 103% (inactive). The GFP response vs DMSO in assay [2] was 105% (inactive); in assay [4], 91.4% (inactive). For the same compound, the percent response of DMSO control in assay [3] is 109% (inactive). In [5], the GFP response, % of DMSO was 103% (inactive). In addition, the double positive events in assay [6] came out at 65.2%. Moreover, the vesicle binding response in assay [6] was 232% (inactive). Besides, the values for the inhibition in assay [7], in assay [11] and in assay [15] were -8.75% (inactive), -8.41% (inactive) and -12% (inactive), respectively. Further, the superoxide response (% of plate) in [8] was 95% (inactive). The aptamer binding inhibition in assay [9] was 6% (inactive). Moreover, the response in assay [10] is -6.59% (inactive); in [12] it was 0.56% (inactive). In assay [13], the binding (% of control) is 104% (inactive). In assay [14], the efflux inhibition (fraction of control) is -0.1 (inactive). Also, the differentiation response in assay [16] is 5.13% (inactive).
As to `CC(C)C[C@H]1C(=O)N2CCC[C@H]2[C@]2(O)O[C@](NC(=O)[C@@H]3C=C4c5cccc6[nH]c(Br)c(c56)CC4N(C)C3)(C(C)C)C(=O)N12` (stereo not given in full), the percent of DMSO control GFP in assay [1] is 106% (inactive). Moreover, the GFP response vs DMSO is 105% (inactive) in assay [2] and 102% (inactive) in assay [4]. For the same compound, in [3], the percent response of DMSO control was 99.7% (inactive). Further, in [5], the GFP response, % of DMSO is 104% (inactive). Further, the double positive events in [6] was 49.2%. Besides, the vesicle binding response in assay [6] is 107% (inactive). Also, the inhibition is -7.79% (inactive) in [7], -3.14% (inactive) in assay [11] and -91% (inactive) in assay [15]. Further, the superoxide response (% of plate) in [8] is 97.8% (inactive). Further, the aptamer binding inhibition in [9] was 0% (inactive). Further, the response in [10] is -5.85% (inactive); in assay [12], 3.49% (inactive). Moreover, the binding (% of control) in assay [13] was 99.8% (inactive). The efflux inhibition (fraction of control) in assay [14] was 0.58 (active). Also, the differentiation response in assay [16] is 1.28% (inactive).
Take `Cc1nc2ccccc2n1CC(O)Cn1c2ccccc2c2ccccc21` (stereo not given): the percent of DMSO control GFP in [1] was 90.9% (inactive). For the same compound, the GFP response vs DMSO was 115% (inactive) in [2] and 78.7% (inactive) in assay [4]. Besides, in assay [3], the percent response of DMSO control was 101% (inactive). Further, the GFP response, % of DMSO in [5] is 91.9% (inactive). Also, the double positive events in [6] is 62.2%. For the same compound, the vesicle binding response in assay [6] is 174% (inactive). Moreover, the inhibition in assay [7] was 4.52% (inactive); in [11] it was -4.66% (inactive); in assay [15], 9% (inactive). In addition, the superoxide response (% of plate) in assay [8] is 97.8% (inactive). In assay [9], the aptamer binding inhibition is 2% (inactive). The response in assay [10] is 8.04% (inactive); in assay [12], -1.44% (inactive). For the same compound, the binding (% of control) in [13] is 104% (inactive). Also, in assay [14], the efflux inhibition (fraction of control) was 0.19 (inactive). Besides, the differentiation response in assay [16] is -1.64% (inactive).

As usually defined, the inhibition is the relative decrease from the control value, in per cent.
